Test [1] is described as follows: qHTS of pediatric cancer cell lines to identify multiple opportunities for drug repurposing: Primary screen for BT-12 cells (AID 1347101). Also: nearly all actives have a fitted effect of over 25% in size. Also: potency is read from the fitted curve at half-maximal effect.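 As to activity change, negative = cytotoxic: plate controls were DMSO for no effect and bortezomib positive control for full effect.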 The gist of the method: (§1)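 Cells (500-1,000/well) rested 5 h, then received compounds for 48 h; metabolically active cells were measured by CellTiter-Glo luminescence. Final concentrations spanned up to 46 µM (MIPE, 11-point) or 0.59 nM-46 µM (NPC, 8-point) in primary screens, 11-point in follow-ups.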
(In general: Quantitative high-throughput screening tests each substance at several concentrations.)

A short description of test [2]: qHTS of pediatric cancer cell lines to identify multiple opportunities for drug repurposing: Primary screen for OHS-50 cells (AID 1347103). Also: nearly all actives have a fitted effect of over 40% in size. Also: potency is read from the fitted curve at half-maximal effect.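 As to activity change, negative = cytotoxic: plate controls were DMSO neutral control for no effect and bortezomib positive control for full effect.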 The gist of the method: as §1
Test [3] can be described thus: qHTS of pediatric cancer cell lines to identify multiple opportunities for drug repurposing: Primary screen for RD cells (AID 1347104). Also: nearly all actives have a fitted effect of over 55% in size. Also: potency is read from the fitted curve at half-maximal effect.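 As to activity change, negative = cytotoxic: plate controls were DMSO for no effect and bortezomib for full effect.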 In outline: (§2)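 Readout: CellTiter-Glo luminescence, 48 h treatment. Controls DMSO (neutral) and bortezomib 2.3 µM final (positive). Potency and efficacy taken from primary-screen concentration-response curves.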
Test [4] is described as follows: qHTS of pediatric cancer cell lines to identify multiple opportunities for drug repurposing: Primary screen for MG 63 (6-TG R) cells (AID 1347105). Also: nearly all actives have a fitted effect of over 50% in size. Also: potency is read from the fitted curve at half-maximal effect. In outline:
as §2

The nature of test [5]: qHTS of pediatric cancer cell lines to identify multiple opportunities for drug repurposing: Primary screen for Rh30 cells (AID 1347107). Also: nearly all actives have a fitted effect of over 75% in size. Also: potency is read from the fitted curve at half-maximal effect. As to activity change, negative = cytotoxic: % is scaled to controls: 0 for no effect and ±100 for the full control effect. In outline: as §1
A short description of test [6]: qHTS of pediatric cancer cell lines to identify multiple opportunities for drug repurposing: Primary screen for Rh41 cells (AID 1347108). Also: nearly all actives have a fitted effect of over 70% in size. Also: potency is read from the fitted curve at half-maximal effect.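 As to activity change, negative = cytotoxic: luminescence drop marks cytotoxic hits.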 In outline:
as §2

Test [7] in a line: qHTS of pediatric cancer cell lines to identify multiple opportunities for drug repurposing: Confirmatory screen for NB1643 cells (AID 1347109). Also: nearly all actives have a fitted effect of over 45% in size. Also: potency is read from the fitted curve at half-maximal effect.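 As to activity change, negative = cytotoxic: plate controls were DMSO for no effect and bortezomib for full effect.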 In outline:
as §1

Test [8] is described as follows: qHTS of pediatric cancer cell lines to identify multiple opportunities for drug repurposing: Confirmatory screen for A673 cells (AID 1347110).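 Also: potency is read from the fitted curve at half-maximal effect; cells exposed to compound for 48 h before the viability read; nearly all actives have a fitted effect of over 65% in size.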 The gist of the method: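 A673 cells seeded at 500-1,000 cells/well, rested 5 h, then dosed; primary MIPE 11-point (0.78 nM to 46 µM), NPC (0.59 nM to 46 µM); confirmatory 11-point. CellTiter-Glo luminescence after 48 h.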

A short description of test [9]: qHTS of pediatric cancer cell lines to identify multiple opportunities for drug repurposing: Confirmatory screen for SK-N-MC cells (AID 1347111).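 Also: potency is read from the fitted curve at half-maximal effect; cells exposed to compound for 48 h before the readout; nearly all actives have a fitted effect of over 70% in size.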 The gist of the method: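 Seed 500-1,000 cells/well; rest 5 h at 37 degrees C. Pin-transfer compounds, 11-point titration. Incubate 48 h. Add CellTiter-Glo, 15 min RT, read luminescence.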
A short description of test [10]: qHTS of pediatric cancer cell lines to identify multiple opportunities for drug repurposing: Confirmatory screen for BT-12 cells (AID 1347112). Also: nearly all actives have a fitted effect of over 55% in size. Also: potency is read from the fitted curve at half-maximal effect. As to activity change, negative = cytotoxic: % is scaled to controls: 0 for no effect and ±100 for the full control effect. The gist of the method:
as §1

A short description of test [11]: qHTS of pediatric cancer cell lines to identify multiple opportunities for drug repurposing: Confirmatory screen for LAN-5 cells (AID 1347113). Also: nearly all actives have a fitted effect of over 65% in size. Also: potency is read from the fitted curve at half-maximal effect. The gist of the method: as §1
Test [12] is described as follows: qHTS of pediatric cancer cell lines to identify multiple opportunities for drug repurposing: Confirmatory screen for DAOY cells (AID 1347114). Also: nearly all actives have a fitted effect of over 65% in size. Also: potency is read from the fitted curve at half-maximal effect. As to activity change, negative = cytotoxic: % is scaled to controls: 0 for no effect and ±100 for the full control effect. The gist of the method:
(§3)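 Viability measured as metabolically active cells via CellTiter-Glo luminescence following 48 hours of compound exposure, 11-point dilutions in confirmatory testing. 500-1,000 cells/well plated 5 hours before dosing; controls were DMSO and 2.3 µM bortezomib.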

A short description of test [13]: qHTS of pediatric cancer cell lines to identify multiple opportunities for drug repurposing: Confirmatory screen for SJ-GBM2 cells (AID 1347116). Also: nearly all actives have a fitted effect of over 60% in size. Also: potency is read from the fitted curve at half-maximal effect.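 As to activity change, negative = cytotoxic: plate controls were DMSO for no effect and bortezomib for full effect.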 In outline: as §3
The nature of test [14]: qHTS of pediatric cancer cell lines to identify multiple opportunities for drug repurposing: Confirmatory screen for BT-37 cells (AID 1347117). Also: nearly all actives have a fitted effect of over 55% in size. Also: potency is read from the fitted curve at half-maximal effect.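 As to activity change, negative = cytotoxic: plate controls were DMSO for no effect and bortezomib for full effect.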 As to conditions: BT-37 pediatric cancer cells, viability; activity change, negative = cytotoxic: at 45.9 µM (top of the series). In outline:
as §1

A short description of test [15]: qHTS of pediatric cancer cell lines to identify multiple opportunities for drug repurposing: Confirmatory screen for TC32 cells (AID 1347118).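 Also: potency is read from the fitted curve at half-maximal effect; cells exposed to compound for 48 h before the read; nearly all actives have a fitted effect of over 65% in size.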 In outline:
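Luminescent CellTiter-Glo read-out of metabolically active TC32 cells after 48 h compound exposure. Primary: MIPE 11-point, 0.78 nM–46 µM; NPC 8-point, 0.59 nM–46 µM. Confirmatory: 11-point dilutions.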

A short description of test [16]: qHTS of pediatric cancer cell lines to identify multiple opportunities for drug repurposing: Confirmatory screen for MG 63 (6-TG R) cells (AID 1347119). Also: nearly all actives have a fitted effect of over 55% in size. Also: potency is read from the fitted curve at half-maximal effect. In outline: as §1
Test [17] in a line: qHTS of pediatric cancer cell lines to identify multiple opportunities for drug repurposing: Confirmatory screen for control Hh wild type fibroblast cells (AID 1347121).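 Also: plate controls were DMSO for no effect and bortezomib for full effect; nearly all actives have a fitted effect of over 70% in size.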 In outline: as §1
The nature of test [18]: qHTS of pediatric cancer cell lines to identify multiple opportunities for drug repurposing: Confirmatory screen for NB-EBc1 cells (AID 1347115).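 Also: cells exposed to compound for 48 h before the viability read; nearly all actives have a fitted effect of over 45% in size.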 Also: potency is read from the fitted curve at half-maximal effect. As to activity change, negative = cytotoxic: % is scaled to controls: 0 for no effect and ±100 for the full control effect. The gist of the method: as §1
The nature of test [19]: qHTS of pediatric cancer cell lines to identify multiple opportunities for drug repurposing: Primary screen for control Hh wild type fibroblast cells (AID 1347106). In outline:
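Viability after 48 h compound treatment at 37C, 500-1,000 cells/well, read as ATP luminescence with CellTiter-Glo. Primary screens used 11-point (MIPE, 0.78 nM-46 µM) or 8-point (NPC, 0.59 nM-46 µM) final concentrations; follow-up screens used 11-point dilutions.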

Results filed as inconclusive are left out. A number with no mark means an inactive call. Active and inactive are the calls of the source. Calls follow the shape of the dose curve; as a rule, active = well fitted curve in the direction sought with a large enough effect; inconclusive = small, poorly fitted or top-dose-only effect, or another doubt; inactive = no such curve, though single readings can be large; an effect the other way counts as inactive or inconclusive.

This note sets out measurements from PubChem BioAssay (NCATS).

For `CC(C=CC1=C(C)CCCC1(C)C)=CC=CC(C)=CC(=O)Nc1ccc(O)cc1`, the Potency in test [1] was 12.5 µM (active); in [2] it was 17.7 µM (active); in test [3] it was 34 µM (active); in test [4] it was 27 µM (active); in [5], 42.9 µM (active); in test [6] it was 7.62 µM (active). Besides, the Potency in test [7] is 42.7 µM (active); in test [8], 0.38 µM (active); in [9] it was 2.4 µM (active); in test [10], 24 µM (active); in [11] it was 6.03 µM (active); in test [12], 33.9 µM (active). Further, the Potency in test [13] is 2.4 µM (active); in test [14] it was 38 µM (active); in [15], 2.14 µM (active); in [16], 42.7 µM (active).
`CC(=O)SCC(Cc1ccccc1)C(=O)NCC(=O)OCc1ccccc1` (stereo unspecified): the Potency was 3.43 µM (active) in [1], 19.3 µM (active) in [2], 2.09 µM (active) in test [3] and 5.9 µM (active) in [6]. Also, the Potency entry in test [7], in test [10], in test [11], in [12], in [13] and in [14] was “inactive” throughout. The Potency entry in test [16] and in test [17] was “inactive” each time.
With `CC[C@]12C=CCN3CC[C@@]4(c5cc([C@@]6(C(=O)OC)C[C@H]7C[C@@H](C(C)(F)F)CN(Cc8c6[nH]c6ccccc86)C7)c(OC)cc5N(C)[C@H]4[C@@](O)(C(=O)OC)[C@H]1OC(C)=O)[C@@H]32`, the Potency is 0.0343 µM (active) in [1]; 0.0193 µM (active) in [2]; 0.0059 µM (active) in test [3]; 9.27 µM (active) in [9]; 9.27 µM (active) in test [15]. Also, the Potency result in [5], in test [7], in test [10], in [11], in [12] and in test [13] was “inactive” throughout. In addition, the Potency result in [14], in test [16] and in [17] was “inactive” throughout.
`C=Cc1c(C)c2cc3nc(cc4[nH]c(cc5nc(cc1[nH]2)C(C)=C5CCC(=O)O)c(CCC(=O)OC)c4C)[C@@]1(C)C3=CC=C(C(=O)OC)[C@H]1C(=O)OC`: the Potency is 0.344 µM (active) in test [1]; 0.769 µM (active) in test [2]; 0.105 µM (active) in test [3]; 1.18 µM (active) in [4]; 0.0743 µM (active) in [6]. Besides, the Potency result in [5], in test [7], in test [10], in test [18], in test [13] and in test [17] was “inactive” each time.
In the case of `CC(C)c1cnn2c(NCc3ccccc3)cc(NCCCCCCN)nc12`, the Potency is 27.3 µM (active) in [1]; 21.7 µM (active) in test [2]; 18.7 µM (active) in test [3]; 5.9 µM (active) in test [4]; 7.43 µM (active) in test [6].
As for `CN(C)CCN1C(=O)c2cccc3cc(N)cc(c23)C1=O`, the Potency in test [1] was 21.7 µM (active); in test [2], 24.3 µM (active); in test [3], 18.7 µM (active); in test [6], 23.5 µM (active).
As for `c1coc(CNc2ncnc3nc[nH]c23)c1`, the Potency entry in test [1], in test [2], in test [3], in [19], in test [5] and in test [6] was “inactive” throughout.
As to `CC(=O)NCC(=O)N1[C@H]2CC[C@H]1c1cc(Nc3ncc(C(F)(F)F)c(NC4CCC4)n3)ccc12`, the Potency in [1] was 24.3 µM (active); in test [2], 0.344 µM (active); in [3], 2.35 µM (active); in test [4], 2.35 µM (active); in test [6] it was 1.48 µM (active); in [9] it was 0.0827 µM (active). Also, the Potency in test [10] was 16.5 µM (active); in [11], 1.47 µM (active); in test [13], 5.85 µM (active); in test [14], 11.7 µM (active); in test [16], 0.233 µM (active).
Turning to `CCOc1cc2ncc(C#N)c(Nc3ccc(OCc4ccccn4)c(Cl)c3)c2cc1NC(=O)C=CCN(C)C`, the Potency is 1.93 µM (active) in test [1]; 0.863 µM (active) in test [2]; 0.418 µM (active) in test [3]; 10.4 µM (active) in test [9]; 4.14 µM (active) in test [13].
Regarding `C[C@@]12C(=O)OC(=O)[C@@]1(C)C1CCC2O1`, the Potency is 8.63 µM (active) in test [1]; 2.43 µM (active) in [2]; 5.9 µM (active) in [3]; 1.87 µM (active) in test [4]; 3.72 µM (active) in test [6]; 3.29 µM (active) in test [7]. Besides, the Potency in test [10] was 8.27 µM (active); in test [12] it was 2.61 µM (active); in [18], 2.08 µM (active); in [13], 6.57 µM (active); in test [14], 2.08 µM (active); in test [15], 3.69 µM (active). Moreover, the Potency in test [16] is 1.47 µM (active).
`O=C1NCCc2[nH]c(-c3ccncc3)cc21`: the Potency in test [1] is 2.43 µM (active); in [2] it was 2.43 µM (active); in test [3], 6.62 µM (active); in test [6], 2.35 µM (active); in [9] it was 7.37 µM (active); in test [10], 2.33 µM (active). Moreover, the Potency in [12] is 4.14 µM (active); in test [14], 2.33 µM (active); in [15], 4.14 µM (active); in test [16], 8.27 µM (active). In addition, the Potency entry in test [19], in test [5] and in test [17] was “inactive” in each case.
Regarding `CCc1cc(C(C)=NOCc2ccc(C3CCCCC3)c(C(F)(F)F)c2)ccc1CN1CC(C(=O)O)C1`, the Potency in test [1] is 3.06 µM (active); in test [2], 8.63 µM (active); in [3], 5.9 µM (active); in test [7], 29.3 µM (active); in test [8], 13.1 µM (active); in test [9], 8.27 µM (active). Further, the Potency result in test [19], in test [5], in [18], in [16] and in test [17] was “inactive” throughout.
`CC(C)(C)[C@H](NC(=O)c1ccc(N)c(Cl)c1)C(=O)N1CCC[C@@H]1C(=O)N[C@H](C#N)CC(=O)O`: the activity change, negative = cytotoxic was 15.5% [at 6.03 µM] in [1]; -19.6% [at 6.18 µM] in [2]; -25.9% [at 4.84 µM] in [4]; -7.94% [at 4.84 µM] in test [19]; 14.6% [at 4.84 µM] in [5].
